In ChEMBL document CHEMBL5724796, “Tm Shift (DSF) assay results for EUbOPEN Chemogenomics Library” (2024) one finds ΔTm data, which are given here for 16 compounds.

What all share (conditions): Compound concentration 20.0 uM
Assay [1] concerns the target Tyrosine-protein kinase ABL1 (Homo sapiens) (UniProt P00519).
In assay [2] the target is Bromodomain-containing protein 4 (Homo sapiens) (UniProt O60885).
For assay [3], the target named is Cyclin-dependent kinase 2 (Homo sapiens) (UniProt P24941).
Assay [4] addresses Casein kinase I isoform delta (Homo sapiens) (UniProt P48730).
For assay [5], the target named is Glycogen synthase kinase-3 beta (Homo sapiens) (UniProt P49841).
Assay [6] concerns the target Mitogen-activated protein kinase 1 (Homo sapiens) (UniProt P28482).
The target in assay [7] is T1, Aurora kinase A (Homo sapiens) (UniProt O14965).
T1 sequence (whole entry): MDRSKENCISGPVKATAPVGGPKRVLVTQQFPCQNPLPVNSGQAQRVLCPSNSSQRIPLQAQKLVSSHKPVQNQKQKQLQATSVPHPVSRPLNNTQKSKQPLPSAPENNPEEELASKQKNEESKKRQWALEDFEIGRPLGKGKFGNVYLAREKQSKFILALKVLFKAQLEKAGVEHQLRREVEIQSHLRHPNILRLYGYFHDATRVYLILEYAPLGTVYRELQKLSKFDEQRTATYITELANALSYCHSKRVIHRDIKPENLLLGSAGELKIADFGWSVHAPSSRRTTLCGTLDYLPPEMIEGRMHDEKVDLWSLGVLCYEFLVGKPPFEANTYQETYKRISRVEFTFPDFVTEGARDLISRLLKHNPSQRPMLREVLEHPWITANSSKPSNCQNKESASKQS

The target of assay [8] is T2, Transcription intermediary factor 1-alpha (Homo sapiens) (UniProt O15164).
T2 sequence (whole entry): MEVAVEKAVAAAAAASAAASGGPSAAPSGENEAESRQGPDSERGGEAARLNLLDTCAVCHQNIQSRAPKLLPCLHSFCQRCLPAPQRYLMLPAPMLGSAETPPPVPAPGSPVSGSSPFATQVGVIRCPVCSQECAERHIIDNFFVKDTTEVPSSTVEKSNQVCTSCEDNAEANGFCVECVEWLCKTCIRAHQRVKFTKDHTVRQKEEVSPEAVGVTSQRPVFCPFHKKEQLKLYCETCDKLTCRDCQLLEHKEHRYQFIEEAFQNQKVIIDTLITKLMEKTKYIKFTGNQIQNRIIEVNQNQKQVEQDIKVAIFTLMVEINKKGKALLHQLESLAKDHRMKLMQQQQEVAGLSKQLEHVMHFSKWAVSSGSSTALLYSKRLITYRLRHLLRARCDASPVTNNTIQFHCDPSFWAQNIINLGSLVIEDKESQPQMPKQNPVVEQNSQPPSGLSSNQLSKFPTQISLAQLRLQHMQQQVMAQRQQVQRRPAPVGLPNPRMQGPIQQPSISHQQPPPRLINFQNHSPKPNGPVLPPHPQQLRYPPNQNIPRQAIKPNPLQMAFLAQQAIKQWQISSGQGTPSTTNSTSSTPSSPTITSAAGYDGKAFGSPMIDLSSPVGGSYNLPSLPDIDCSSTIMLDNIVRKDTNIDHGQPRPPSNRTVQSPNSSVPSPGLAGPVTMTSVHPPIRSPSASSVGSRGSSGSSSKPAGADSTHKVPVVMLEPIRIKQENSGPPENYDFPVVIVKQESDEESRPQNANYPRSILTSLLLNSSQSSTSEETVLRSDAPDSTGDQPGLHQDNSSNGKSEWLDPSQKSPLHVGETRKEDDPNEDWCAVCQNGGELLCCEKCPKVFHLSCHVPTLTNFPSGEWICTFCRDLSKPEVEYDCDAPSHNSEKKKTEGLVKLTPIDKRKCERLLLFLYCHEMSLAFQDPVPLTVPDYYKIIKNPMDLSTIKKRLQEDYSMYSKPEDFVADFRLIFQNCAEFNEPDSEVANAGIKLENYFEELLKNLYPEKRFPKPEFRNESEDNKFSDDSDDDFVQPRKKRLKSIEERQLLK

Sequence of Glycogen synthase kinase-3 beta (Homo sapiens) (P49841 whole entry, looked up): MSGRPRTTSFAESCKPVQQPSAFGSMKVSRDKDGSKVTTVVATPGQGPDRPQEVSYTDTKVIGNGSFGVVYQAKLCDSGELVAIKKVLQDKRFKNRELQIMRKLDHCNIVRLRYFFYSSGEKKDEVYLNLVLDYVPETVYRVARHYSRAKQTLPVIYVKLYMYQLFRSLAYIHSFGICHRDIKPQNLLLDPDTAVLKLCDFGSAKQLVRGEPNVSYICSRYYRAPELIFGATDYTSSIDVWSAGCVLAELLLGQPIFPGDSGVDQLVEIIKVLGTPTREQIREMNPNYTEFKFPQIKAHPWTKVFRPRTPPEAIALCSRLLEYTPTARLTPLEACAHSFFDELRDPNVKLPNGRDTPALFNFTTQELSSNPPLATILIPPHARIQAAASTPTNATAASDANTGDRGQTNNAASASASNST
Sequence of Mitogen-activated protein kinase 1 (Homo sapiens) (P28482 whole entry): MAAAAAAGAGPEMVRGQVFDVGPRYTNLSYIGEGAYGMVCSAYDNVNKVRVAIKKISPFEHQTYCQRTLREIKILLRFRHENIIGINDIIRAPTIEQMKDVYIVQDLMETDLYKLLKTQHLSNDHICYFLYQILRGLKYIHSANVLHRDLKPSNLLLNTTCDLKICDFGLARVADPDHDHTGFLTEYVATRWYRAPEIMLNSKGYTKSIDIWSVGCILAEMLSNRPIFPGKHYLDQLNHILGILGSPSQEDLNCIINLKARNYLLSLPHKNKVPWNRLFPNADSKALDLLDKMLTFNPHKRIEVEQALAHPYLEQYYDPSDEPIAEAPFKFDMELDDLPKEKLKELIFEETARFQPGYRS
Sequence of Casein kinase I isoform delta (Homo sapiens) (P48730 whole entry, looked up, canonical isoform): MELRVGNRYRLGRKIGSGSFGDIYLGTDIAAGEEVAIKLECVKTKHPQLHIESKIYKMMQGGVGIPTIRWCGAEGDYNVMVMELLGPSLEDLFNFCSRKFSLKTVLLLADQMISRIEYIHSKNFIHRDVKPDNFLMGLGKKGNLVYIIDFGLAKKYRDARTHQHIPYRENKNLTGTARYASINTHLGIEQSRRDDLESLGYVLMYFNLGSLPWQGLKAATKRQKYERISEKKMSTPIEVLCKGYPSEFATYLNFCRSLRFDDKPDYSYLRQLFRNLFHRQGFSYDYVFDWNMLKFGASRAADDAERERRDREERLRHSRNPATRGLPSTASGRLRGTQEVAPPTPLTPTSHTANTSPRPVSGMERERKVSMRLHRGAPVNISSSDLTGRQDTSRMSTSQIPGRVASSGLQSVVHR
Sequence of Tyrosine-protein kinase ABL1 (Homo sapiens) (P00519 whole entry): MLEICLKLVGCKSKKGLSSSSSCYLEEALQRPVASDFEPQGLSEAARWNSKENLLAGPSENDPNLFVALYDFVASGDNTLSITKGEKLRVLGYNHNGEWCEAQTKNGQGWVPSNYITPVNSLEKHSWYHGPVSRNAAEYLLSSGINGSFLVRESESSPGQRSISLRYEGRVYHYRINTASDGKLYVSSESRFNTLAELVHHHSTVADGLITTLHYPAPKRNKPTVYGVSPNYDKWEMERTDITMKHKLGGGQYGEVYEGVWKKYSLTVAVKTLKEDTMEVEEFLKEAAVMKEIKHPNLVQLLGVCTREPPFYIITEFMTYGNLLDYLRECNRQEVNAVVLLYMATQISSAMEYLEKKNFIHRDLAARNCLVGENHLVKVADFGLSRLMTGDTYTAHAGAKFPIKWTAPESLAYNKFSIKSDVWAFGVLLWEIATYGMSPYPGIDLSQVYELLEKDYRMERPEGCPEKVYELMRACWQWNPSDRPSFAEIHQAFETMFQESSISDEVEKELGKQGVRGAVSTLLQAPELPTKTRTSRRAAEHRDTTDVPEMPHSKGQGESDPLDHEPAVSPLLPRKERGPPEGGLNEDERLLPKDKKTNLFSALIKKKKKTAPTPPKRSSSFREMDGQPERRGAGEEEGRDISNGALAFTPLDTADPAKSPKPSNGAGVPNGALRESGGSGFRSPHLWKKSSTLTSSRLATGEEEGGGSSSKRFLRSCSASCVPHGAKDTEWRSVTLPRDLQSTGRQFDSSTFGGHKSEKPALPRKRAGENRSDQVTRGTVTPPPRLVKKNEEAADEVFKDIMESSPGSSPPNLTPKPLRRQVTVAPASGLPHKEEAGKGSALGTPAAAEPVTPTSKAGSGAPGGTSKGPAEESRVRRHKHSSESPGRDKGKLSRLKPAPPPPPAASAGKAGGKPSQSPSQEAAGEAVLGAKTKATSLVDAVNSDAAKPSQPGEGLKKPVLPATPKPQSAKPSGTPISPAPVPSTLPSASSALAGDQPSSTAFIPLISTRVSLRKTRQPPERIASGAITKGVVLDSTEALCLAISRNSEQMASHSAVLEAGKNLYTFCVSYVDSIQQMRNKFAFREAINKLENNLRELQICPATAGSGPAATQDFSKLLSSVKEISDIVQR

One may read the ΔTm as the change in melting temperature against a reference sample. Take `COc1cc(C(C)C)c2c(c1)S(=O)(=O)N(COc1cc(=O)n3cccc(OCCN4CCCCC4)c3n1)C2=O`: the ΔTm in assay [1] was 0.26 °C; in assay [2], -2.34 °C; in assay [3], -0.17 °C; in assay [4], 0.5 °C; in assay [5], 0.26 °C; in assay [6], -0.23 °C. The ΔTm is 2.88 °C in assay [7] and -1.28 °C in assay [8].
Take `CC/C(=C(/CC)c1ccc(O)cc1)c1ccc(O)cc1`: the ΔTm is -0.96 °C in assay [1]; -4.78 °C in assay [2]; -5.57 °C in assay [3]; -0.81 °C in assay [4]; -3.54 °C in assay [5]; -12.2 °C in assay [6]. Besides, the figures for the ΔTm in assay [7] and in assay [8] were -1.78 °C and 1.49 °C, respectively.
For the compound `CC(C)Nc1cc(-c2c[nH]c(C(=O)N[C@H](CO)c3cccc(Cl)c3)c2)c(Cl)cn1`, the ΔTm is 1.43 °C in assay [1]; 6.89 °C in assay [2]; 8.63 °C in assay [3]; 0.57 °C in assay [4]; 14.2 °C in assay [5]; -1.26 °C in assay [6]. The results for the ΔTm in assay [7] and in assay [8] were 13.7 °C and 0.98 °C, respectively.
Turning to `CS(=O)(=O)c1ccc(Oc2cc(F)cc(C#N)c2)c2c1C(O)C(F)C2` (stereo not drawn), the ΔTm in assay [1] is 0.53 °C; in assay [2], -2.49 °C; in assay [3], 0.01 °C; in assay [4], -0.13 °C; in assay [5] it was -0.04 °C; in assay [6] it was 0.54 °C. The ΔTm is -2.47 °C in assay [7] and -0.39 °C in assay [8].
With `O=C1/C(=N/Nc2ccc(S(=O)(=O)O)cc2)C(c2ccc([N+](=O)[O-])cc2)=NN1c1ccccc1`, the ΔTm in assay [1] is 1.16 °C; in assay [2] it was -0.38 °C; in assay [3] it was -0.28 °C; in assay [4] it was 0.56 °C; in assay [5], -2.61 °C; in assay [6], 0 °C. Besides, the ΔTm in assay [7] was -0.73 °C; in assay [8], -0.32 °C.
`CS(=O)(=O)n1cc2c(n1)CN([C@H]1CO[C@H](c3cc(F)ccc3F)[C@@H](N)C1)C2`: the ΔTm in assay [1] was 0.01 °C; in assay [2] it was 1.23 °C; in assay [3], 0.1 °C; in assay [4], -0.33 °C; in assay [5], -0.84 °C; in assay [6], 0.32 °C. Further, the results for the ΔTm in assay [7] and in assay [8] were -2.29 °C and -0.65 °C, respectively.
`COc1ccc(N2CCN(C(=O)c3cc4c(s3)-c3ccccc3S(=O)(=O)C4)CC2)cc1`: the ΔTm in assay [1] was 0.15 °C; in assay [2], -2.04 °C; in assay [3] it was 0.12 °C; in assay [4], -0.01 °C; in assay [5], -0.71 °C; in assay [6], 0.36 °C. Further, the ΔTm in assay [7] was -1.67 °C; in assay [8], 0.69 °C.
As for `O=C(CCl)Nc1ccc(S(=O)(=O)c2ccc(NC(=O)CCl)cc2)cc1`, the ΔTm is 1.36 °C in assay [1]; -1.5 °C in assay [2]; 0 °C in assay [3]; 0.55 °C in assay [4]; 0.48 °C in assay [5]; -1.61 °C in assay [6]. Further, the ΔTm in assay [7] was -0.12 °C; in assay [8], 0.36 °C.
Consider `Cc1c(CN2CCC(Nc3ncnc4sc(CC(F)(F)F)cc34)CC2)ccc2[nH]c(C#N)cc12`, for which the ΔTm in assay [1] was -0.58 °C; in assay [2], 0.25 °C; in assay [3] it was -0.04 °C; in assay [4], 1.22 °C; in assay [5], -1.43 °C; in assay [6], -1.41 °C. Besides, the ΔTm in assay [7] is -7.15 °C; in assay [8], 0.71 °C.
For `Cc1[nH]c2c(N3CCCCC3)c(-c3ccccc3)nn2c(=O)c1-c1ccc(O)cc1`, the ΔTm is -0.07 °C in assay [1]; 0.61 °C in assay [2]; 0.64 °C in assay [3]; -0.07 °C in assay [4]; -1.39 °C in assay [5]; 0.65 °C in assay [6]. The ΔTm in assay [7] is -0.41 °C; in assay [8] it was -0.15 °C.
In the case of `N#Cc1cccnc1N1CCN(C(=O)c2cccc(Cc3n[nH]c(=O)c4ccccc34)c2)CC1`, the ΔTm in assay [1] was 0.57 °C; in assay [2], -2.92 °C; in assay [3] it was 0.15 °C; in assay [4], 0.14 °C; in assay [5], -0.23 °C; in assay [6] it was 0.24 °C. For the same compound, the ΔTm in assay [7] was -2.06 °C; in assay [8], -0.96 °C.
Turning to `CCCCCCCCCCCCCC(=S)NCCCC[C@H](NC(=O)OCc1ccccc1)C(=O)Nc1ccccc1`, the ΔTm in assay [1] worked out at 0.75 °C; in assay [2], 2.49 °C; in assay [3] it was 1.43 °C; in assay [4] it was 0.13 °C; in assay [5] it was 0.6 °C; in assay [6] it was 0.45 °C. Further, the results for the ΔTm in assay [7] and in assay [8] were -2.19 °C and 1.92 °C, respectively.
In the case of `CC(=O)O[C@]1(C(C)=O)CC[C@H]2[C@@H]3C=C(Cl)C4=CC(=O)[C@@H]5C[C@@H]5[C@]4(C)[C@H]3CC[C@@]21C`, the ΔTm in assay [1] was 0.36 °C; in assay [2] it was -1.71 °C; in assay [3], 0.15 °C; in assay [4] it was 0.16 °C; in assay [5], -0.72 °C; in assay [6] it was -0.22 °C. Moreover, the results for the ΔTm in assay [7] and in assay [8] were -1.49 °C and -1.08 °C, respectively.
For the compound `CN1CCc2c(n(Cc3ccc(C(=O)NO)cc3)c3ccccc23)C1`, the ΔTm in assay [1] was 0.24 °C; in assay [2] it was -1.44 °C; in assay [3] it was 0.56 °C; in assay [4], -0.06 °C; in assay [5] it was -0.89 °C; in assay [6], 0.14 °C. In addition, the figures for the ΔTm in assay [7] and in assay [8] were -0.37 °C and -1.21 °C, respectively.
As to `NS(=O)(=O)c1cc(-c2nnn[nH]2)c(NCc2cccs2)cc1Cl`, the ΔTm was 0.69 °C in assay [1]; -1.05 °C in assay [2]; 1.03 °C in assay [3]; 0.19 °C in assay [4]; 1.34 °C in assay [5]; 0.84 °C in assay [6]. For the same compound, the ΔTm in assay [7] was -1.94 °C; in assay [8], 0 °C.
For the compound `Nc1ccccc1NC(=O)c1ccc(CNC(=O)OCc2cccnc2)cc1`, the ΔTm in assay [1] was 0.63 °C; in assay [2], -1.69 °C; in assay [3], 0.81 °C; in assay [4], 0.33 °C; in assay [5], -0.75 °C; in assay [6], 0.21 °C. For the same compound, the values for the ΔTm in assay [7] and in assay [8] were 0.05 °C and -1.42 °C, respectively.
